Assay results as given in the supplement of paper PMC10849652.
About 7,900 targets were measured; listed, in parts, are those with a hit and a random draw of the rest. About 0.6% of all pairs of compound and target were hits.

Compound: CN(C)CC(=O)Nc1ccc2[nH]c(=O)c3ccccc3c2c1
Assay: log2 fold change, soluble protein after heating vs DMSO (PISA); higher = thermal stabilisation; K562 cells, 10 uM, 30 min; active = over 0.2 and 3.5 SD of the protein, either way, in both replicates (recomputed)
Method in brief: (§1)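 K562 cells at 2×10^6 cells/mL were treated with 10 μM compound for 30 min. Aliquots were heated for 3 min across 48°C-58°C, pooled, and extracted in PBS with 0.5% NP-40 at 4°C; soluble protein was the supernatant after 21,000xg for 90 min. Soluble protein was quantified by TMTpro 16plex LC-MS/MS with channel sums equalised, and reported as log2 fold change in thermal stability against DMSO controls, with values from duplicates.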

Sequence of UniProt Q8WV92 (Q8WV92 whole entry, looked up): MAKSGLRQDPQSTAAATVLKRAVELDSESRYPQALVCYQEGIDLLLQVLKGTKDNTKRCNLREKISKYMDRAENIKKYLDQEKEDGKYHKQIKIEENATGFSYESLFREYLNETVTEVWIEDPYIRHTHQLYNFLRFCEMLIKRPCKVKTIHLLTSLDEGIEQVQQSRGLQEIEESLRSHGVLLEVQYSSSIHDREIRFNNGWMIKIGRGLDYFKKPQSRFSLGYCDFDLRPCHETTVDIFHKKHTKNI
Sequence of UniProt Q96PU5 (Q96PU5 whole entry, looked up): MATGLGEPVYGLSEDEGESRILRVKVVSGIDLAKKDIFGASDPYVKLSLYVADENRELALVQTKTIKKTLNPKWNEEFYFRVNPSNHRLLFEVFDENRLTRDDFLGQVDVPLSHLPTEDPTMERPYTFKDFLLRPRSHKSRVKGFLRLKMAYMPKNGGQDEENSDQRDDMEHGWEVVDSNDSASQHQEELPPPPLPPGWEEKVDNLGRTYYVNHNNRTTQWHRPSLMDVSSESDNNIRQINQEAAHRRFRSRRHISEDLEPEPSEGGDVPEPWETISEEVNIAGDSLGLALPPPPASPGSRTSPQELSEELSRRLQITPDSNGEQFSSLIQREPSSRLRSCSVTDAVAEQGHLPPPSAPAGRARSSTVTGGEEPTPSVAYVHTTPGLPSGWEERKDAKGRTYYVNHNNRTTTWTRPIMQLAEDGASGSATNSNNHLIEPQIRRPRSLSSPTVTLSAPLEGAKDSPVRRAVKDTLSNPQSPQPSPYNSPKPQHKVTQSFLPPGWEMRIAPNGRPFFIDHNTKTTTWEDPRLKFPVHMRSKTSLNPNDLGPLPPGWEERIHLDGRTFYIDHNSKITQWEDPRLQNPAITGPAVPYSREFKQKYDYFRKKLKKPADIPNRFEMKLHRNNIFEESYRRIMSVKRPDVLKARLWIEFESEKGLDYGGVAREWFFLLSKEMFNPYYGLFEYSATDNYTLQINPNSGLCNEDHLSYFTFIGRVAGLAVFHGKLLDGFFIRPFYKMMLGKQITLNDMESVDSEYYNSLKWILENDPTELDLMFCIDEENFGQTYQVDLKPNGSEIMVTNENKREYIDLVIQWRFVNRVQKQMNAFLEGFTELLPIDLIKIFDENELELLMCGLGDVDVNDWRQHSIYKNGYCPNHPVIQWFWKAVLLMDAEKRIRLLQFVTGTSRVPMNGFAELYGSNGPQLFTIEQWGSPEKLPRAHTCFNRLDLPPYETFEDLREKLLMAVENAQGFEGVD
Sequence of UniProt P68402 (P68402 whole entry, looked up): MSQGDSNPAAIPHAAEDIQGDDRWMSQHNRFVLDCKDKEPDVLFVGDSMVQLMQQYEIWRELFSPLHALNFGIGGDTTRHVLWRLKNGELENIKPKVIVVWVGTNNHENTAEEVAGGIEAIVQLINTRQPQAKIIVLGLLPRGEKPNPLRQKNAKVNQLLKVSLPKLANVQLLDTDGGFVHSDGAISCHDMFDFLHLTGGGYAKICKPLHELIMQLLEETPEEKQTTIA
Sequence of UniProt Q9BUB5 (Q9BUB5 whole entry, looked up): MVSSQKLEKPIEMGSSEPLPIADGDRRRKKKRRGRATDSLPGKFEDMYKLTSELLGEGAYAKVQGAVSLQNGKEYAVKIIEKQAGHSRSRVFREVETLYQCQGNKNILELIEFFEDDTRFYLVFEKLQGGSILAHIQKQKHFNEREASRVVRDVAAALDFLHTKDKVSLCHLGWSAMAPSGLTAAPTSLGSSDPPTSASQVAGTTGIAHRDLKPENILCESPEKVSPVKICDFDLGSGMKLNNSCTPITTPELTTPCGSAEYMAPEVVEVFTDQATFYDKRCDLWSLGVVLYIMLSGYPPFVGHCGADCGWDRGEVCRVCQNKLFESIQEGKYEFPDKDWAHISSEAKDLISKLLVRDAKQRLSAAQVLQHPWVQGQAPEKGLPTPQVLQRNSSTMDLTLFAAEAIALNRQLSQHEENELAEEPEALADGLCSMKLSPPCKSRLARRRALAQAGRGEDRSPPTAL
Sequence of UniProt Q12968 (Q12968 whole entry, looked up): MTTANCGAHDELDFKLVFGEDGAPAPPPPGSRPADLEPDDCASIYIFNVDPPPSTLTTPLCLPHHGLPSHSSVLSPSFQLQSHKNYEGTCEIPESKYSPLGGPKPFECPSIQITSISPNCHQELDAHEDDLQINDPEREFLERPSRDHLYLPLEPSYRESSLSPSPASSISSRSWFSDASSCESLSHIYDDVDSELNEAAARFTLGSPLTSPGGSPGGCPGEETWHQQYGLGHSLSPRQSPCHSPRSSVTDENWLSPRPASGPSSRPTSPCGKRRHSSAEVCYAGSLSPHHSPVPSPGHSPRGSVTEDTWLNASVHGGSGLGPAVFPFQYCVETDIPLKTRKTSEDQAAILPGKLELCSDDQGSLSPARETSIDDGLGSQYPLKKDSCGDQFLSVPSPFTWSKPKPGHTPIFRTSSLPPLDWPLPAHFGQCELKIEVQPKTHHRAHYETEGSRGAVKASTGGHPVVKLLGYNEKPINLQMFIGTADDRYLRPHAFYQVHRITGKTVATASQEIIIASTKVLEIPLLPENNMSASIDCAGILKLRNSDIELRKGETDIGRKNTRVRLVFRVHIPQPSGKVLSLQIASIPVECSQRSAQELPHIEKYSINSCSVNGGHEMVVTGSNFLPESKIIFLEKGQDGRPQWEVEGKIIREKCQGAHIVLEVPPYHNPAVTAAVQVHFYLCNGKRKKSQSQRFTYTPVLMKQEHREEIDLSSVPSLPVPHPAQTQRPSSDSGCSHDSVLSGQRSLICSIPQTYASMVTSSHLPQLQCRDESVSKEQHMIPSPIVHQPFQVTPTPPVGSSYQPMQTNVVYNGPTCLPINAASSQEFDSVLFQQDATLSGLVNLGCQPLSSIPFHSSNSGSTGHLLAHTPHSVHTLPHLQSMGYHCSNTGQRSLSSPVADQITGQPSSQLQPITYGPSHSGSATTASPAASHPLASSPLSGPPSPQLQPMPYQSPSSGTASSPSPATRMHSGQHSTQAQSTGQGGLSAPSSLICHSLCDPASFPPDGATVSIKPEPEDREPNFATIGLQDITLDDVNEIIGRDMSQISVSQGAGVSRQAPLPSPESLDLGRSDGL
Sequence of UniProt O14950 (O14950 whole entry, looked up): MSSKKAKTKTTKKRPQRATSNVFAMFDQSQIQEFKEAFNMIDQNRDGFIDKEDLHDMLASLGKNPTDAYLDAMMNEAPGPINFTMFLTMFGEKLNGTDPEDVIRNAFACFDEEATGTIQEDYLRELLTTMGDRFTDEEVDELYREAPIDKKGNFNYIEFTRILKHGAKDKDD
Sequence of UniProt O00567 (O00567 whole entry, looked up): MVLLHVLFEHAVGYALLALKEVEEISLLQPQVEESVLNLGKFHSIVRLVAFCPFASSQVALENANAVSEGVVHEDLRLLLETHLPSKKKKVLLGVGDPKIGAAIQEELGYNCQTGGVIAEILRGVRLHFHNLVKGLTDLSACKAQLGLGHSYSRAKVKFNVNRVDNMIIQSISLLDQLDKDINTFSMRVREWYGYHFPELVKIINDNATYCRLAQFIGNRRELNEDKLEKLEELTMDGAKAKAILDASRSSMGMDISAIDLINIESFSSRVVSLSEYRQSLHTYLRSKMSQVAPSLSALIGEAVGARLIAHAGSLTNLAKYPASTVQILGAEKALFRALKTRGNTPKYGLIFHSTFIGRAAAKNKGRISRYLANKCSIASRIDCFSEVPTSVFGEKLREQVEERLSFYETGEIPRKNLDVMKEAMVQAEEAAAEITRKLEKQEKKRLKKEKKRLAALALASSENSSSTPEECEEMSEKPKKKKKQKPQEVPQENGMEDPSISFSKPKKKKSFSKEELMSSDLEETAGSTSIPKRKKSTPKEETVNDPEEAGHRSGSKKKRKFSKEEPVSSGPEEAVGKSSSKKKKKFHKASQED
Sequence of UniProt O75251 (O75251 whole entry, looked up): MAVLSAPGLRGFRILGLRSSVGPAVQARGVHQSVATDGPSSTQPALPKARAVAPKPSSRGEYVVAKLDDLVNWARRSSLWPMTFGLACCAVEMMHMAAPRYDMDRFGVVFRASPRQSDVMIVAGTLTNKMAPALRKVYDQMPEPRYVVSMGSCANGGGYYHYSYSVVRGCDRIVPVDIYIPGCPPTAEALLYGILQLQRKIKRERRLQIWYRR
Sequence of UniProt Q9Y2X3 (Q9Y2X3 whole entry, looked up): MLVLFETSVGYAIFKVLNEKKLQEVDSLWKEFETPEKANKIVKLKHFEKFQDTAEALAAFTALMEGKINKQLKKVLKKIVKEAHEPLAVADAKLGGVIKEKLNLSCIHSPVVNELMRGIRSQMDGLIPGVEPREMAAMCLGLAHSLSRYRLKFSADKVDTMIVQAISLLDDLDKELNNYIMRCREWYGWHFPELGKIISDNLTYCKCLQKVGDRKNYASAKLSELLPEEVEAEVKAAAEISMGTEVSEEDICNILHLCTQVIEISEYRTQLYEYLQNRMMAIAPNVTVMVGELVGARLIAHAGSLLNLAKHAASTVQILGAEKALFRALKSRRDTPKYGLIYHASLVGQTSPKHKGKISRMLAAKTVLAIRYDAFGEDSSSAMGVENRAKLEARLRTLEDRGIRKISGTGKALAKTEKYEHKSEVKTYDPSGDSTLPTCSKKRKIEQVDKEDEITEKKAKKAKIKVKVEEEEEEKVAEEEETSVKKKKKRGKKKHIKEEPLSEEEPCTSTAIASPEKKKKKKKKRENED
Sequence of UniProt O60551 (O60551 whole entry, looked up): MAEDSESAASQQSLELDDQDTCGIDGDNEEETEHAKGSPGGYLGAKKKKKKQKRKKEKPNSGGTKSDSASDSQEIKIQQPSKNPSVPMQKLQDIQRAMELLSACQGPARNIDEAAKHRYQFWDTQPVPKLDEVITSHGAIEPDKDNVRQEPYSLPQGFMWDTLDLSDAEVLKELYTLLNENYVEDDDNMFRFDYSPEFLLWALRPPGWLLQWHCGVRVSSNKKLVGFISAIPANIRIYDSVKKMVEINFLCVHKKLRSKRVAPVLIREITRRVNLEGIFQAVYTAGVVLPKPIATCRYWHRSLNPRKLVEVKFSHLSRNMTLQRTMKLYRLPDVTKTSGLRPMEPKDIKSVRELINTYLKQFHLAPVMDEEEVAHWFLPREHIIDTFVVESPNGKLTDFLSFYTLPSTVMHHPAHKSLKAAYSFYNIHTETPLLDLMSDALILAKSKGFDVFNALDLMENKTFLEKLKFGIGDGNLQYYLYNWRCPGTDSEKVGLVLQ

log2 fold change, inactive:
NELFB isoform 2 (UniProt Q8WX92) 0.068
MRPL50 (UniProt Q8N5N7) 0.037
MRPL46 (UniProt Q9H2W6) 0.014
NOP56 (UniProt O00567) -0.208
MTHFS (UniProt P49914) 0.034
MKNK1 (UniProt Q9BUB5) 0.009
NMNAT1 (UniProt Q9HAN9) -0.092
MT-ATP6 (UniProt P00846) -0.095
NFATC3 (UniProt Q12968) 0.049
NELFA (UniProt Q9H3P2) 0.16
OSTM1 (UniProt Q86WC4) -0.072
NDUFS8 (UniProt O00217) 0
MITD1 (UniProt Q8WV92) 0.049
NFX1 (UniProt Q12986) -0.216
NBN (UniProt O60934) 0.061
NDUFS7 (UniProt O75251) 0.012
NA, A0A096LPI6 -0.002
NSMCE2 (UniProt Q96MF7) -0.007
NIPSNAP2 (UniProt O75323) -0.041
MRPS10 (UniProt P82664) 0.085
NNT (UniProt Q13423) 0.015
NEU1 (UniProt Q99519) 0.012
NOL11 (UniProt Q9H8H0) -0.005
MRPS25 (UniProt P82663) -0.056
MRPS5 (UniProt P82675) -0.037
NMT2 (UniProt O60551) -0.013
NEDD4L (UniProt Q96PU5) 0.023
NR2C2 isoform 2 (UniProt P49116) -0.069
P4HA2 (UniProt O15460) -0.036
OSTC (UniProt Q9NRP0) 0.073
NFATC2 (UniProt Q13469) 0.065
PAFAH1B2 (UniProt P68402) -0.009
NA, A0A0B4J2A0 -0.004
OXSM (UniProt Q9NWU1) -0.005
NDUFA12 (UniProt Q9UI09) 0.119
NOP58 (UniProt Q9Y2X3) 0.052
MSTO1 (UniProt Q9BUK6) 0.071
MRPS27 isoform 2 (UniProt Q92552) 0.019
MYL12B (UniProt O14950) 0.031

Compound: CN(CCOC1=CC=C(C=C1)C[C@H]2C(=O)NC(=O)S2)C3=CC=CC=N3 (racemic) [rosiglitazone]
Assay: as above
Method in brief: as §1

log2 fold change, inactive:
NELFB isoform 2 (UniProt Q8WX92) 0.041
MRPL50 (UniProt Q8N5N7) -0.015
MRPL46 (UniProt Q9H2W6) -0.017
NOP56 (UniProt O00567) -0.079
MTHFS (UniProt P49914) 0.046
MKNK1 (UniProt Q9BUB5) 0.036
NMNAT1 (UniProt Q9HAN9) -0.126
MT-ATP6 (UniProt P00846) 0.502
NFATC3 (UniProt Q12968) 0.068
NELFA (UniProt Q9H3P2) 0.048
OSTM1 (UniProt Q86WC4) 0.004
NDUFS8 (UniProt O00217) 0.039
MITD1 (UniProt Q8WV92) -0.016
NFX1 (UniProt Q12986) 0.138
NBN (UniProt O60934) 0.034
NDUFS7 (UniProt O75251) 0.053
NA, A0A096LPI6 -0.019
NSMCE2 (UniProt Q96MF7) 0.119
NIPSNAP2 (UniProt O75323) 0.005
MRPS10 (UniProt P82664) 0.003
NNT (UniProt Q13423) 0.042
NEU1 (UniProt Q99519) 0.032
NOL11 (UniProt Q9H8H0) -0.025
MRPS25 (UniProt P82663) -0.042
MRPS5 (UniProt P82675) -0.005
NMT2 (UniProt O60551) -0.056
NEDD4L (UniProt Q96PU5) 0.029
NR2C2 isoform 2 (UniProt P49116) 0.022
P4HA2 (UniProt O15460) -0.126
OSTC (UniProt Q9NRP0) 0.048
NFATC2 (UniProt Q13469) 0.191
PAFAH1B2 (UniProt P68402) 0
NA, A0A0B4J2A0 0.049
OXSM (UniProt Q9NWU1) 0.02
NDUFA12 (UniProt Q9UI09) 0.082
NOP58 (UniProt Q9Y2X3) -0.052
MSTO1 (UniProt Q9BUK6) 0.119
MRPS27 isoform 2 (UniProt Q92552) 0.05
MYL12B (UniProt O14950) -0.025
